G9a block – qHTS Assay for Inhibitors of Histone Lysine Methyltransferase G9a; Histone-lysine N-methyltransferase EHMT2 (Homo sapiens), Q96KQ7; G9a H3K9 monomethylation, AlphaScreen, 2 h; 350,000 compounds, 8.8% hits; Potency, µM (doses to about 102 µM), usual class: inhibitors; also: nearly all actives have a fitted effect of over 75% in size
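Chemiluminescent proximity detection of H3K9 monomethylation, read after 10 min bead incubation in the dark. Reaction: 20 nM G9a, 500 nM biotin-H3K9 peptide, 20 uM SAM cofactor, 2 h, room temperature, following 15 min enzyme-compound preincubation.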
JMJD2A Tudor inh – qHTS Assay for Inhibitors of JMJD2A-Tudor Domain | Lysine-specific demethylase 4A (Homo sapiens), O75164 | AlphaScreen JMJD2A-Tudor / H3K4me3 peptide binding | Potency, µM (highest dose often 114 µM), most hits filed as inhibitors | 390,000 compounds, 4.4% hits | AID 504339, 2011; also: nearly all actives have a fitted effect of over 50% in size
PLK1 PBD inh – qHTS for Inhibitors of PLK1-PDB (polo-like kinase 1 - polo-box domain): Primary Screen | Serine/threonine-protein kinase PLK1 (Homo sapiens), P53350 | Plk1 PBD binding of FITC phosphopeptide, fluorescence polarization | Potency, µM, usual class: inhibitors | 360,000 compounds, 2.8% hits | AID 720504, 2013; also: series mostly up to about 57 µM; nearly all actives have a fitted effect of over 65% in size
BAZ2B block – qHTS Assay for Inhibitors of BAZ2B; Bromodomain adjacent to zinc finger domain protein 2B (Homo sapiens), Q9UIF8; AlphaScreen BAZ2B-H3K14Ac peptide displacement; Potency, µM (titrated, usually from 114 µM), most hits filed as inhibitors; 360,000 compounds, 4.4% hits; AID 504333, 2011; also: nearly all actives have a fitted effect of over 60% in size
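Compounds, titrated to a top concentration of 110 uM, were incubated 30 min at room temperature with preformed BAZ2B/acetyl-K14 H3 peptide complex (50 nM each). Proximity signal was measured by AlphaScreen after 20 min with beads.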
PI5P4Ka inh – qHTS for Inhibitors of phosphatidylinositol 5-phosphate 4-kinase (PI5P4K) | 330,000 compounds, 1.2% hits | max response, % | Phosphatidylinositol 5-phosphate 4-kinase type-2 alpha (Homo sapiens), P48426 | PI5P4Kalpha enzyme, ADP-Glo luminescence, 60 min; hits give low values; active = max response of -50% or lower; inconclusive = between -30% and -50%; inactive = -30% or higher; also: value at the top dose of about 77 µM
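ADP-Glo luminescence end-point after a 60 min room-temperature kinase reaction. PI5P4Kalpha and substrate in HEPES pH 7.4 buffer with EGTA, 0.1% CHAPS and 5% DMSO; ATP at 5 microM final.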
HP1b chromo inh – HTS for Inhibitors of HP1-beta Chromodomain Interactions with Methylated Histone Tails; Chromobox protein homolog 1 (Homo sapiens), P83916; AlphaScreen HP1-beta / biotin-H3K9me3 peptide binding; Potency, µM (highest dose often 114 µM), actives largely listed as inhibitors; 390,000 compounds, 0.56% hits; AID 540317, 2011; also: nearly all actives have a fitted effect of over 70% in size
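Compound inhibition of the preformed complex between 50 nM HP1-beta and 50 nM biotinylated H3K9me3 peptide was read by AlphaScreen. Buffer was PBS pH 7.4 with 0.01% Tween-20. Incubations ran 30 min at room temperature, with 10 ug/mL donor/acceptor beads.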
Hits are given with their value; [ ] = remark or other dose. Most compounds without a hit are left out; they make up all but 12% or so of the library. Unless noted, calls follow the shape of the dose curve; as a rule, active = well fitted curve in the direction sought with a large enough effect; inconclusive = small, poorly fitted or top-dose-only effect, or another doubt; inactive = no such curve, though single readings can be large; an effect the other way counts as inactive or inconclusive.

How did CC[n+]1c(/C=C/Nc2ccccc2)oc2ccccc21 do in these assays?
G9a block: 50µM; JMJD2A Tudor inh: inactive; PLK1 PBD inh: inactive; BAZ2B block: inactive; HP1b chromo inh: inactive

What do the screens show for `CC(C)(C)OC(=O)N1CCC(c2c(C(=O)N3CCN(c4ncccn4)CC3)cnn2-c2ccc(F)cc2)CC1`?
G9a block: inactive; JMJD2A Tudor inh: inactive; BAZ2B block: inactive; HP1b chromo inh: inactive

Results for CCOC(=O)CNC(=O)CCc1nnc2ccc(N3CCC(C)CC3)nn12 ?
G9a block: inactive; JMJD2A Tudor inh: inconclusive; PLK1 PBD inh: 24µM; BAZ2B block: inconclusive; PI5P4Ka inh: inactive; HP1b chromo inh: inconclusive

How did Cc1cc2oc(=O)cc(CN3CCCC3)c2cc1C do in these assays?
PLK1 PBD inh: inactive; PI5P4Ka inh: inactive

Results for Cc1nc2c(C(=O)NCCCN(CC(C)C)CC(C)C)cnn2c(C)c1Cc1c(F)cccc1Cl ?
G9a block: inactive; JMJD2A Tudor inh: inactive; BAZ2B block: inactive; HP1b chromo inh: inactive

Results for COC(=O)c1c(NC(=S)NN2CCN(C)CC2)sc2c1CCC(C)C2 (configuration not stated) ?
G9a block: 44.7µM; JMJD2A Tudor inh: inconclusive; PLK1 PBD inh: inactive; BAZ2B block: inconclusive; PI5P4Ka inh: inactive; HP1b chromo inh: inconclusive

Results for O=C(O)c1cc(O)c2c(c1)C(=O)c1cccc(O)c1C2=O ?
G9a block: 40µM; JMJD2A Tudor inh: 56µM; PLK1 PBD inh: inconclusive; BAZ2B block: 50µM; PI5P4Ka inh: -91; HP1b chromo inh: inconclusive

What do the screens show for `Cc1cccc(N(Cc2cc3ccccc3[nH]c2=O)C(=O)c2ccco2)c1C`?
G9a block: inactive[12.7 µM]; JMJD2A Tudor inh: inactive; PLK1 PBD inh: inactive; BAZ2B block: inactive; PI5P4Ka inh: inactive; HP1b chromo inh: inactive

How did CCOc1cc(/C=C2/N=C(C)C(C(=O)OC)=C2O)ccc1O do in these assays?
G9a block: 45µM; JMJD2A Tudor inh: inactive; PLK1 PBD inh: inactive; BAZ2B block: inactive; PI5P4Ka inh: inactive; HP1b chromo inh: inactive

What do the screens show for `CCCCn1c(N)c(N(CC(C)C)C(=O)C2CC(=O)N(c3ccc(C)cc3)C2)c(=O)[nH]c1=O` (configuration not stated)?
G9a block: inconclusive; JMJD2A Tudor inh: inactive; PLK1 PBD inh: inactive; BAZ2B block: inactive; PI5P4Ka inh: inactive; HP1b chromo inh: inactive

What do the screens show for `COc1ccc(CNc2nc(NCc3ccc(OC)cc3)n(C(=O)c3ccccc3[N+](=O)[O-])n2)cc1`?
G9a block: 6.3µM; JMJD2A Tudor inh: inconclusive; PLK1 PBD inh: inactive; BAZ2B block: inactive; HP1b chromo inh: inactive

Results for CC(=O)Nc1ccc(NC(=O)CSc2n[nH]c(-c3cccs3)n2)cc1 ?
G9a block: inactive; JMJD2A Tudor inh: inconclusive; PLK1 PBD inh: inactive; BAZ2B block: inactive; PI5P4Ka inh: inactive; HP1b chromo inh: inactive

How did Cc1ccc(Cn2ncc3c(NCCN(C)C)ncnc32)cc1 do in these assays?
G9a block: 50µM; JMJD2A Tudor inh: inactive; PLK1 PBD inh: inactive; BAZ2B block: inactive; PI5P4Ka inh: inactive; HP1b chromo inh: inactive

How did CCOc1ccc(NC(=O)c2cn(C)c(=O)c3cc(OC)c(OC)cc23)cc1 do in these assays?
G9a block: inactive; JMJD2A Tudor inh: inactive; BAZ2B block: inactive; HP1b chromo inh: inactive

Results for CCc1cc(=O)oc2c(CNCc3ccccc3F)c(O)c(Cl)cc12 ?
G9a block: 50.1µM; JMJD2A Tudor inh: inconclusive; PLK1 PBD inh: 29.9µM; BAZ2B block: inconclusive; PI5P4Ka inh: inactive; HP1b chromo inh: inactive

How did COc1cccc(N=Cc2nc(-c3ccccc3)oc2OC(C)=O)c1 do in these assays?
G9a block: 50µM; JMJD2A Tudor inh: inactive; PLK1 PBD inh: inconclusive; BAZ2B block: inactive; PI5P4Ka inh: inactive; HP1b chromo inh: inactive

Results for CNc1oc(Cc2ccccc2)nc1S(=O)(=O)c1ccccc1 ?
G9a block: inconclusive; JMJD2A Tudor inh: 3.2µM; PLK1 PBD inh: 2.7µM; BAZ2B block: inactive; PI5P4Ka inh: -85; HP1b chromo inh: inconclusive

From PubChem BioAssay
